Screening results deposited in PubChem BioAssay by National Center for Advancing Translational Sciences (NCATS).
Menin-MLL FL inh: menin-MLL binding inhibition, fluorescein peptide; Fluorescence polarization, fluorescein-MLL peptide displacement from menin; FP activity change, % at 61.4 µM; 290,000 tested, under 10 active; AID 1766; active means well fitted curve in the direction sought with a large enough effect in the polarisation, not every such curve was filed as active; inconclusive means small, poorly fitted or top-dose-only effect, or effect the other way, or a change in a side signal; inactive means no such curve, though single readings can be large or run the other way; the % refers to the polarisation
KCNH2 3.1 block: inhibitors of human KCNH2 3.1 potassium channel isoform. U2OS KCNH2 3.1, thallium flux FluxOr; active compounds read low. hit rate 0.95% among 340,000. activity change, % (tested at about 1.8 µM);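 active means maximum activity change below -70%; inconclusive means maximum activity change from -70% to -50%; inactive means maximum activity change above -50%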;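 further: thallium influx rate constant from kinetic fluorescence after stimulation buffer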
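Channel expression came from 3.1 mutant virus (1.77 x 10^8 /mL) applied to suspended U2OS cells for 4 h. Flux was tracked with FluxOr dye plus Red40 quencher, and kinetic rate constants normalized to controls.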
Menin-MLL TR inh: menin-MLL binding inhibition, Texas Red mutant peptide | hit rate 0.23% among 270,000 | Menin + Texas Red MLL mutant peptide, fluorescence polarization | Potency, µM (titrated, usually from 61.6 µM), hits mostly inhibitors; active means well fitted inhibition curve with a large enough effect in the polarisation, with a control signal flat, not every such curve was filed as active; inconclusive means small, poorly fitted or top-dose-only effect, or effect the other way, or a change in a side signal; inactive means no such curve, though single readings can be large or run the other way; the % refers to the polarisation
Target sequence (O00255 whole entry, looked up): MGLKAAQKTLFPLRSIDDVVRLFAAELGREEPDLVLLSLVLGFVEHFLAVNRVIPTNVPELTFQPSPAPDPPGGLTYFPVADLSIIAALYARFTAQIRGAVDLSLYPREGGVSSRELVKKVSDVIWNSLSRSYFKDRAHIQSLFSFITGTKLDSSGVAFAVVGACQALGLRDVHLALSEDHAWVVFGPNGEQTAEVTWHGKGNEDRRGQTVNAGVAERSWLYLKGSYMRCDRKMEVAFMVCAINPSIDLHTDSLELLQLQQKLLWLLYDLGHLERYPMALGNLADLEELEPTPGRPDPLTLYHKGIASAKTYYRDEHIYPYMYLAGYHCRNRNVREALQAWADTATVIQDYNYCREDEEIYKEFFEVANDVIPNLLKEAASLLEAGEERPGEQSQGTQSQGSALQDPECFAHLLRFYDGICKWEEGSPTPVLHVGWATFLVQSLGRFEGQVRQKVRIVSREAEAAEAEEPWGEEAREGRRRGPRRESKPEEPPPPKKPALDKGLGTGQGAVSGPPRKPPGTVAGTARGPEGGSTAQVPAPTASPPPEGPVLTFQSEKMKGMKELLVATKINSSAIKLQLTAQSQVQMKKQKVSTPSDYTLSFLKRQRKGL
CXXC DNA block: inhibitors of human MLL CXXC domain-DNA interaction; Q03164; MLL-CXXC / FITC-HOXA9 DNA fluorescence polarization; Potency, µM (series often up to 115 µM), hits mostly inhibitors; hit rate 0.037% among 290,000; active means well fitted inhibition curve with a large enough effect in the polarisation, with a control signal flat, not every such curve was filed as active; inconclusive means small, poorly fitted or top-dose-only effect, or effect the other way, or a change in a side signal; inactive means no such curve, though single readings can be large or run the other way; the % refers to the polarisation
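Steps: dispense CXXC domain solution (7 uM) → pin compounds or unlabeled HOX-A9 DNA control → 5 min ambient → add FLSN-HOX-A9 solution (50 nM) → spin → 30 min ambient → fluorescence polarization. Tris pH 7.5/NaCl/DTT/BSA buffer.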
KCNH2 WT inh: KCNH2 (human, wildtype) channel inhibition; Q12809; U2OS, BacMam KCNH2, thallium flux FluxOr; active compounds read low; activity change, % at 1.84 µM; hit rate 0.37% among 340,000;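 active means maximum activity change below -70%; inconclusive means maximum activity change between -70% and -50%; inactive means maximum activity change above -50%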
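U2OS cells were transduced with wild-type KCNH2 virus (2.03 x 10^8 / mL) for 4 h at room temperature, then cultured overnight at 37 C. Thallium flux was read with FluxOr dye. Rate constants were normalized to DMSO controls.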
Large screens that a line does not name were inactive; ! = not confirmed by another sample. The list is not random: actives were taken first. Their share in the collection is about 1.1%.

COC(=O)c1cc(OC)c(OC)cc1NC(=O)CN1CCOCC1	Menin-MLL TR inh inconclusive, KCNH2 WT inh -236.4
CCOC(=O)/C(=C\c1ccc(N2CCC(c3ccccc3)=N2)cc1)C(C)=O	none (no result: Menin-MLL FL inh, Menin-MLL TR inh, CXXC DNA block)
CC1=CC(C#N)(C#N)C(C#N)(C#N)C(c2ccccc2)N1 (stereo not drawn)	Menin-MLL FL inh inconclusive, CXXC DNA block 40µM (no result: KCNH2 3.1 block, KCNH2 WT inh)
CSc1nc(C)nc(N/C=C(\C#N)S(=O)(=O)c2ccccc2Cl)n1	none (no result: Menin-MLL TR inh)
Cc1cc(C)c2c(n1)SCC(=O)N2CC(=O)Nc1ccc(C)c(C)c1	KCNH2 3.1 block -130.2 (no result: CXXC DNA block)
Cn1nc(SCc2ccccc2)c(=O)[nH]c1=O	none (no result: Menin-MLL FL inh, Menin-MLL TR inh, CXXC DNA block)
CN(CCOc1ccc(Br)cc1)CC(O)COc1ccc(C#N)cc1 (stereo not drawn)	KCNH2 3.1 block -120, KCNH2 WT inh -113
C[C@@H]1CN([C@@H](C)CO)C(=O)CCCn2nncc2CO[C@H]1CN(C)C(=O)Nc1cccc2ccccc12	none (no result: Menin-MLL FL inh, Menin-MLL TR inh, CXXC DNA block)
Cc1ccccc1CSCCNS(C)(=O)=O	KCNH2 3.1 block -78.7
CCOC(CNc1ncnc2sc(-c3ccccc3)cc12)OCC	none
NC(=O)[C@H]1CC2(CC(c3cccc(NC(=O)COc4ccc(Cl)cc4)c3)=NO2)CN1C(=O)c1ccc(Cl)cc1 (stereo partly drawn)	KCNH2 3.1 block -91.0 (no result: Menin-MLL TR inh)
CN(C)S(=O)(=O)c1ccc(C(=O)NCC(C)(C)CN=C2NS(=O)(=O)c3ccccc32)cc1	Menin-MLL TR inh inconclusive
CCOC(=O)c1nc(C)sc1-c1ccnn1S(=O)(=O)c1cccc(Cl)c1	KCNH2 WT inh -135 (no result: Menin-MLL TR inh)
O=S(=O)(Nc1ccc(O)c(NS(=O)(=O)c2ccccc2)c1)c1ccccc1	none (no result: Menin-MLL FL inh, Menin-MLL TR inh)
COc1cc([N+](=O)[O-])ccc1NC(=O)NCC1CCN(Cc2ccc(Cl)cc2)CC1	KCNH2 3.1 block -102.1, KCNH2 WT inh -107.0
Cc1cc2cc(CN(Cc3ccc4c(c3)OCO4)Cc3nnnn3C3CCCC3)c(=O)[nH]c2cc1C	none
O=C(NCc1ccccc1Cl)C(=O)c1cn(CC(=O)N2CCOCC2)c2ccccc12	none (no result: Menin-MLL FL inh, Menin-MLL TR inh)
COc1ccc(NC(=O)CSc2nnc(-c3cccs3)n2N)cc1S(N)(=O)=O	none (no result: Menin-MLL FL inh, Menin-MLL TR inh, CXXC DNA block)
COC(=O)[C@@]1(Cc2ccc(OC)cc2)[C@H]2c3cc(C(=O)N4CCCC4)n(CCN4CNCC4=O)c3C[C@H]2CN1C(=O)c1ccccc1	none (no result: KCNH2 3.1 block, CXXC DNA block, KCNH2 WT inh)
Cc1ccccc1C(=O)/C=C1/SCC(=O)N1C	KCNH2 3.1 block -82.4
CCOc1ccc(NC(=O)CN(C)C(=O)c2sc3ccccc3c2Cl)cc1OCC	none (no result: Menin-MLL FL inh, Menin-MLL TR inh, CXXC DNA block)
COc1ccc(CN2CCN(Cc3cccc(Oc4ccccc4)c3)CC2)c(OC)c1OC	KCNH2 3.1 block -73, Menin-MLL TR inh inconclusive, KCNH2 WT inh inconclusive
CCOC(=O)c1c(NC(=O)Cn2nc(C(F)F)cc2C(F)F)sc(C)c1C	none
Cc1cc(C)c2c(CN3CCN(C/C=C/c4ccccc4)CC3)cc(=O)oc2c1	KCNH2 3.1 block -87, KCNH2 WT inh -101
CC(C)(CN=C1NS(=O)(=O)c2ccccc21)CNC(=O)c1ccccc1	KCNH2 WT inh -94
COc1ccc(/C=C(/NC(=O)c2ccc([N+](=O)[O-])cc2)C(=O)NCCCN(C)C)cc1	KCNH2 3.1 block inconclusive, KCNH2 WT inh -84
CCCCCCN1C2=NCCCN2c2ccccc21	KCNH2 3.1 block -80 (no result: Menin-MLL TR inh)
COCCn1cnc2c1-c1ccc(OC)c(c1)OC/C=C\COc1cccc-2c1	none (no result: KCNH2 3.1 block, CXXC DNA block, KCNH2 WT inh)
CCOc1ccc(NC(=O)CN2CCN(CC(=O)Nc3ccc(C(=O)OC)cc3)CC2)cc1	KCNH2 3.1 block -83.0, KCNH2 WT inh inconclusive
CCCn1c(S(=O)(=O)O)nc2ccccc21	none (no result: Menin-MLL TR inh)
COc1ccccc1NC(=O)C(C)OC(=O)CSCC(=O)Nc1ccc(C)cc1C (stereo not drawn)	KCNH2 3.1 block -74 (no result: Menin-MLL FL inh, Menin-MLL TR inh, CXXC DNA block)
CCOC(=O)C1=C(CSc2nc(-c3ccccc3)ccc2C#N)OC(N)=C(C#N)C1c1ccc(OC)cc1 (stereo not drawn)	Menin-MLL FL inh inconclusive, Menin-MLL TR inh 14µM
OCc1nc2ccccc2n1Cc1c(F)cccc1Cl	none (no result: Menin-MLL TR inh)
O=C(NCCc1nc2ccccc2[nH]1)/C(=C/c1ccc2c(c1)OCO2)NC(=O)c1ccccc1	none
COc1ccc(NC(=O)Nc2ccc3c(c2)C(=O)N([C@H](C)CO)C[C@H](C)[C@@H](CN(C)S(=O)(=O)c2ccccc2)O3)cc1	KCNH2 3.1 block -96.6 (no result: Menin-MLL FL inh, Menin-MLL TR inh, CXXC DNA block)
S=c1nc(-c2ccccc2)[nH]c2ccc(Br)cc12	KCNH2 WT inh -73 (no result: Menin-MLL TR inh)
CCOC(=O)c1c(C)[nH]c(C(=O)N/N=C/c2cc([N+](=O)[O-])ccc2O)c1C	KCNH2 3.1 block -70, Menin-MLL TR inh inconclusive
CCOC(=O)OCC1OC(c2ccc(C(C)=O)cc2)C=CC1OC(=O)OCC (stereo not drawn)	none (no result: KCNH2 3.1 block, CXXC DNA block, KCNH2 WT inh)
COc1ccc(/C=C(\NC(=O)c2ccc([N+](=O)[O-])cc2)C(=O)NCCN2CCOCC2)cc1	KCNH2 3.1 block -78, KCNH2 WT inh -118
CN1CCN(Cc2cccc(Oc3ccccc3)c2)CC1	none
CC(=O)OCC(NC(=O)C1CCCN1C(=O)OC(C)(C)C)C1OC(n2cc(F)c(=O)[nH]c2=O)C(OC(C)=O)C1OC(C)=O (stereo not drawn)	none (no result: KCNH2 3.1 block, CXXC DNA block, KCNH2 WT inh)
Cn1c(CCN2CCCCC2)nc2cc(NC(=O)COc3ccccc3)ccc21	KCNH2 3.1 block -85.5
C[C@H](CO)N1C[C@H](C)[C@H](CN(C)C(=O)Cc2ccccc2)OCc2cnnn2CCCC1=O	KCNH2 WT inh -264 (no result: Menin-MLL FL inh, Menin-MLL TR inh, CXXC DNA block)
N=C1SC(c2ccccc2)C(=O)N1c1ncc(Cc2ccccc2Cl)s1 (stereo not drawn)	Menin-MLL TR inh 14µM
COc1ccc(S(=O)(=O)Nc2ccc3c(c2)C(=O)N([C@H](C)CO)C[C@H](C)[C@@H](CN(C)C(=O)Nc2ccc(C(F)(F)F)cc2)OCCCC[C@H](C)O3)cc1	none (no result: Menin-MLL FL inh, Menin-MLL TR inh, CXXC DNA block)
O=C1NCN(c2ccccc2)C12CCN(CCCC(c1ccc(F)cc1)c1ccc(F)cc1)CC2	Menin-MLL TR inh inconclusive, KCNH2 WT inh -194
CCN(CC)C1=N/C(=C\c2ccco2)C(=O)N1c1ccccc1	Menin-MLL FL inh inconclusive, KCNH2 WT inh -82
O=C(Nc1ccccc1C(=O)Nc1ccccc1)c1ccccc1F	Menin-MLL TR inh inconclusive
Cc1ccc(C(=O)NC(=S)Nc2ccc(CN3CCCCC3)cc2)c(C)c1	KCNH2 3.1 block -72.7, Menin-MLL TR inh inconclusive
Cc1cccc(-c2cc3nc4c(c(NCc5ccco5)n3n2)CCCC4)c1	KCNH2 3.1 block -83, KCNH2 WT inh inconclusive
CC(C)[C@H](/C=C/C[Si](C)(C)C)[C@H](C)C(O)/C=C/CCCOC(=O)C(C)(C)C (stereo partly drawn)	none (no result: KCNH2 3.1 block, CXXC DNA block, KCNH2 WT inh)
COc1ccc(CCn2c(=N)c(C(=O)NCC3CCCO3)cc3c(=O)n4ccccc4nc32)cc1 (stereo not drawn)	KCNH2 3.1 block -86.2, KCNH2 WT inh inconclusive (no result: Menin-MLL FL inh, Menin-MLL TR inh)
CCN(CC)CCOC(=O)c1cccnc1	none (no result: KCNH2 3.1 block, KCNH2 WT inh)
C[C@@H]1CN([C@@H](C)CO)C(=O)c2cc(NC(=O)C3CC3)ccc2O[C@@H]1CN(C)C(=O)NC1CCCCC1	KCNH2 3.1 block -100.1 (no result: Menin-MLL FL inh, Menin-MLL TR inh, CXXC DNA block)
CCOc1ccc(C(=O)CC(C(=O)O)N2CCCCC2)cc1 (stereo not drawn)	none (no result: Menin-MLL FL inh, Menin-MLL TR inh, CXXC DNA block)
